The text below walks through data of PubChem BioAssay (NCI).

Some test systems named below: BT-549 breast; MDA-MB-435 melanoma; SW-620 colon; MCF7 breast; HCT-116 colon; HCC-2998 colon; KM12 colon.
Holding throughout (experiment): NCI-60 one-dose screen, 48 h (100 = growth as untreated, 0 = no growth, -100 = all killed)
Common to all, as to settings: 10 µM unless noted

About 83,000 compounds went through this panel and 20% of them were active in at least one assay; those are over-represented in the sample as a whole.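 The endpoint reported here, percent growth, reads 100 for growth as untreated, 0 for no net growth and -100 for all cells dead.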 A number with no mark means an inactive call. Calls of active or inactive are those of the source. The calls were made as follows: active = growth percent below 10; inactive = the rest.

Turning to `Cc1ccc(C2=N[C@H]3CCC[C@@H]3N(c3ccccc3)C(C(Cl)Cl)=N2)cc1`, the growth is 106% in the experiment on BT-549 breast; 103% in the experiment on MDA-MB-435 melanoma; 107% in the experiment with SW-620 colon; 87% with MCF7 breast; 97.7% with HCT-116 colon; 110% in the experiment on HCC-2998 colon. The growth in the experiment on KM12 colon was 100%.
Regarding `N#Cc1c(-c2ccc(F)cc2)nc(N=Nc2c(O)[nH]c3ccc(Cl)cc23)nc1N1CCOCC1`, the growth with BT-549 breast was 71.4%; in the experiment on MDA-MB-435 melanoma it was 67%; with SW-620 colon, 68.9%; with MCF7 breast, 39.9%; in the experiment with HCT-116 colon, 21.4%; in the experiment with HCC-2998 colon, 96.7%. Moreover, the growth with KM12 colon was 48.5%.
Take `O=c1cc(/C=N\Nc2nc(-c3ccc(Cl)cc3Cl)cs2)c2cc(Cl)ccc2o1`: the growth in the experiment with BT-549 breast was 96.7%; in the experiment with MDA-MB-435 melanoma, 105%; in the experiment with SW-620 colon it was 104%; in the experiment on MCF7 breast, 78.2%; in the experiment with HCT-116 colon, 80%; in the experiment with HCC-2998 colon, 105%. The growth with KM12 colon is 94.3%.
Take `Cc1[nH]c2ncnc(Oc3ccc(NC(=O)Nc4ccc(Cl)c(C(F)(F)F)c4)cc3)c2c1C`: the growth with BT-549 breast was 79.4%; with MDA-MB-435 melanoma it was 45.4%; in the experiment with SW-620 colon, 77.9%; in the experiment with MCF7 breast, 31.6%; in the experiment on HCT-116 colon, 42.4%; in the experiment with HCC-2998 colon, 60.5%. Moreover, in the experiment with KM12 colon, the growth is 27.3%.
For the compound `CN1CCN(/C=C2\CC(C(=O)NCc3ccc(Cl)cc3Cl)NC2=O)CC1` (stereo not given), the growth was 136% in the experiment with BT-549 breast; 119% in the experiment with MDA-MB-435 melanoma; 98% with SW-620 colon; 103% in the experiment on MCF7 breast; 110% in the experiment on HCT-116 colon; 101% in the experiment on HCC-2998 colon. In addition, in the experiment with KM12 colon, the growth is 103%.
In the case of `O=C1NN(c2ccccc2)C(c2ccc(Cl)cc2)N2CCC[C@H]12` (stereo not given in full), the growth with BT-549 breast is 117%; in the experiment on MDA-MB-435 melanoma, 99.2%; with SW-620 colon, 87.3%; with MCF7 breast, 79.9%; in the experiment on HCT-116 colon it was 99.7%; in the experiment on HCC-2998 colon, 88.1%. Moreover, the growth with KM12 colon was 94.9%.
On to `C=C1C(=O)O[C@H]2[C@H]1CC/C(COC(=O)CCCCC(=O)OC/C1=C/CC[C@@]3(C)O[C@H]3[C@H]3OC(=O)C(=C)[C@@H]3CC1)=C\CC[C@@]1(C)O[C@@H]21`, for which the growth in the experiment with BT-549 breast was 61.1%; in the experiment on MDA-MB-435 melanoma, 56.2%; in the experiment on SW-620 colon, 25.1%; in the experiment with MCF7 breast, 21.3%; with HCT-116 colon, 3.28% (active); with HCC-2998 colon it was 100%. Further, in the experiment on KM12 colon, the growth was 90.6%.
Consider `NC(=O)c1ccc2nc3c(n2c1)C(=O)C(=O)c1ccccc1-3`, for which the growth is -94.3% (active) in the experiment on BT-549 breast; -91.4% (active) in the experiment with MDA-MB-435 melanoma; -50.4% (active) in the experiment with SW-620 colon; -55.5% (active) with MCF7 breast; -79.4% (active) with HCT-116 colon; -84.5% (active) with HCC-2998 colon. The growth in the experiment on KM12 colon was -50.1% (active).
Turning to `COc1ccc2oc(=O)cc(-c3c(C#N)c(N)n4nc(N)c(C#N)c4c3C#N)c2c1`, the growth in the experiment on BT-549 breast is 89.3%; in the experiment with MDA-MB-435 melanoma, 113%; in the experiment with SW-620 colon it was 98%; with MCF7 breast it was 105%; with HCT-116 colon it was 108%; in the experiment with HCC-2998 colon, 96.6%. Also, the growth with KM12 colon is 99%.
As to `C=C1C(=O)O[C@H]2[C@H]1CC/C(COC(=O)CCC(=O)OC/C1=C/CC[C@@]3(C)O[C@H]3[C@H]3OC(=O)C(=C)[C@@H]3CC1)=C\CC[C@@]1(C)O[C@@H]21`, the growth is 67.1% in the experiment with BT-549 breast; 44.5% in the experiment with MDA-MB-435 melanoma; 5.48% (active) in the experiment with SW-620 colon; 12% with MCF7 breast; -43% (active) with HCT-116 colon; 93.8% in the experiment on HCC-2998 colon. Further, the growth in the experiment on KM12 colon is 85%.
For `NC(=N\N=C\c1ccccc1O)/C(N)=N/N=C/c1ccccc1O`, the growth is 72% with BT-549 breast; 72.2% with MDA-MB-435 melanoma; 71.5% with SW-620 colon; 69.4% in the experiment with MCF7 breast; 81.3% in the experiment with HCT-116 colon; 99.1% with HCC-2998 colon. In the experiment on KM12 colon, the growth is 55.8%.
Turning to `COc1cc(C2CC(c3ccc(Nc4nc(NCCO)nc(NCCO)n4)cc3)=NN2c2cc(Cl)cc(Cl)c2)cc(OC)c1OC` (stereo not given), the growth with BT-549 breast was -27.2% (active); in the experiment with MDA-MB-435 melanoma it was -15.9% (active); in the experiment on SW-620 colon, -4.18% (active); in the experiment on MCF7 breast, -60.9% (active); in the experiment on HCT-116 colon, 9.76% (active); in the experiment with HCC-2998 colon, 24.4%. Also, in the experiment on KM12 colon, the growth was -25.6% (active).
As to `CC1CCCN(CCCCCOc2ccc3oc4ccccc4c(=O)c3c2)C1` (stereo not given), the growth in the experiment with BT-549 breast was 74.3%; in the experiment on MDA-MB-435 melanoma, 46%; with SW-620 colon, 70.1%; in the experiment with MCF7 breast, 63.1%; in the experiment with HCT-116 colon, 52.7%; in the experiment on HCC-2998 colon, 85.3%. The growth in the experiment with KM12 colon is 64.3%.
For the compound `CCCCc1n(Cc2ccc3ccccc3c2)c2ccccc2[n+]1Cc1ccc2ccccc2c1`, the growth in the experiment on BT-549 breast was -74% (active); in the experiment with MDA-MB-435 melanoma, -93.6% (active); in the experiment with SW-620 colon, -79.8% (active); in the experiment with MCF7 breast, -85.6% (active); in the experiment on HCT-116 colon it was -83.2% (active); in the experiment with HCC-2998 colon, -80.6% (active). Besides, the growth in the experiment on KM12 colon was -82.9% (active).
Turning to `O=C(C[n+]1cccc2cc(Cl)ccc21)c1ccc2c(c1)CCCC2`, the growth in the experiment on BT-549 breast is 22.2%; in the experiment with MDA-MB-435 melanoma, 10.8%; in the experiment on SW-620 colon, 35.6%; in the experiment on MCF7 breast it was 4.57% (active); with HCT-116 colon, 7.99% (active); with HCC-2998 colon, 27.7%. Moreover, the growth with KM12 colon was 14.7%.
